# In PubChem BioAssay AID651564 (Sanford-Burnham Center for Chemical Genomics, 2012):
# The other results are listed elsewhere or left out. Unmarked numbers belong to inactive results. The source made the active and inactive calls. No stated cut-off is given here; in the data, active means IC50 below about 80 µM; inactive means the rest.
# Experiment: fluorescent counter-screen in isolated mitochondria, dose response, counter-screen for MPTP inhibitor project, biochemical, fluorescence, uHTS hits (AID 651564)
# Details: isolated mitochondria counterscreen, fluorescence read-out
row,SMILES,IC50
1,COc1ccc(C2NCc3ccc4c(c3-n3cccc32)OCO4)cc1OC (stereo not drawn),> 80 µM
2,O=Cc1cn(Cc2ccc(F)cc2Cl)c2ccccc12,22.6 µM (active)
3,CC(Cc1ccccc1)NCCC(c1ccccc1)c1ccccc1 (stereo not drawn),18.7 µM (active)
